Bioassay records deposited in PubChem by National Center for Advancing Translational Sciences (NCATS).
Most compounds without a hit are left out; they make up all but 18% or so of the library.
DT40 TDP1 no CPT: qHTS for Inhibitors of human tyrosyl-DNA phosphodiesterase 1 (TDP1): qHTS in cells in absence of CPT. 420,000 tested, 15% active. Potency, µM (top dose mostly 46.2 µM), usual class: inhibitors. DT40 Tdp1-/- hTDP1 cells, no CPT, ATP luminescence, 48 h; further: nearly all actives have a fitted effect of over 55% in size
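Seeded 400 DT40-hTDP1 cells/well (vehicle DMSO, no 20 nM CPT); pinned compounds; ≥48 hr at 37 °C; CellTiter-Glo luminescence as viability measure.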
IL1B secr inh: qHTS for Inhibitors of Inflammasome Signaling: IL-1-beta AlphaLISA Primary Screen; THP-1 LPS/ATP IL-1B secretion, AlphaLISA, 16 h; hits give low values; activity change, % at 57.5 µM; 360,000 tested, 4.7% active; in the data active means activity change below about -50%; inconclusive means mostly about -30% to -49%
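Secreted IL-1B measured by AlphaLISA bead assay after 16 h compound exposure of THP-1 cells; compounds (final up to 57.5 uM) added 1 h before LPS (250 ng/mL) and ATP (1.25 mM) stimulation; lower signal means less secretion.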
TGFb inhibitor: qHTS for Inhibitors of TGF-b; HepG2 CAGA-GFP TGF-b/SMAD3 reporter, GFP fluorescence, 18 h; TGF-beta stimulated, 500 pg/mL final; Potency, µM (top dose mostly 46.1 µM), usual class: inhibitors; 410,000 tested, 1.2% active; AID 588855, 2011; further: nearly all actives have a fitted effect of over 65% in size
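HEPG2 CAGA-GFP reporter cells (1000/well, DMEM with 1% FBS) received compounds, then recombinant TGF-beta at 500 pg/mL final for 18 hours at 37 degrees C. Per-cell GFP summed per well was normalised to unstimulated and stimulated DMSO controls before curve fitting.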
TDP1 inh: qHTS Assay for Inhibitors of Tyrosyl-DNA Phosphodiesterase (TDP1); 350,000 tested, 0.28% active; Tyrosyl-DNA phosphodiesterase 1 (Homo sapiens), Q9NUW8; Potency, µM (highest dose often 130 µM), usual class: inhibitors; recombinant TDP1, AlphaScreen DNA substrate cleavage; further: nearly all actives have a fitted effect of over 40% in size
Target sequence (Q9NUW8 whole entry, looked up): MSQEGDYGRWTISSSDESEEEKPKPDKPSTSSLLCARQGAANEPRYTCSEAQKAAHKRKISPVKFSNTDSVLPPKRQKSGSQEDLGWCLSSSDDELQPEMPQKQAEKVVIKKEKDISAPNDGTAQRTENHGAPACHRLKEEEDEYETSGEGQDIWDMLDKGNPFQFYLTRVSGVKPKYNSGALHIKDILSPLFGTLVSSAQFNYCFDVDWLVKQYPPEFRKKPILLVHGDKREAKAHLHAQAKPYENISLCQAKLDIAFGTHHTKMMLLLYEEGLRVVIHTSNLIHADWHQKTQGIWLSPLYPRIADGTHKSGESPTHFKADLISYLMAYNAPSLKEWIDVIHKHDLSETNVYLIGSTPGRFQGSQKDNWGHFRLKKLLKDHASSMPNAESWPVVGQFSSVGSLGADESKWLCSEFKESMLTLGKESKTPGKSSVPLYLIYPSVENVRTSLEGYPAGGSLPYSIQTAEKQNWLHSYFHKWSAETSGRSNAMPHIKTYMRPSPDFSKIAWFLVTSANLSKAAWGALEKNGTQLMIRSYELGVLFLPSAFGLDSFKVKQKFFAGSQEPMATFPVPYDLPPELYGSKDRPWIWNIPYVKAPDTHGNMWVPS
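Enzyme-compound mixtures sat 15 min at room temperature, followed by a 5 min reaction with 15 nM final substrate and 10 min with AlphaScreen beads. Recombinant human Tdp1 was used at 1 nM final.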
TDP1 cell CPT: qHTS for Inhibitors of human tyrosyl-DNA phosphodiesterase 1 (TDP1): qHTS in cells in presence of CPT; chicken DT40 Tdp1-/-;hTDP1 cells + 20 nM CPT, ATP luminescence, 48 h; Potency, µM (titrated, usually from 46.2 µM), most hits filed as inhibitors; 420,000 tested, 12% active; AID 686979, 2013; further: nearly all actives have a fitted effect of over 55% in size
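Chicken DT40 Tdp1-/- cells stably complemented with human TDP1 were seeded at 400 cells/well in medium containing 20 nM camptothecin, exposed to pin-transferred compounds, and grown at 37 °C for at least 48 hr. Viability was read as ATP luminescence.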
HepG2 tox: qHTS for Inhibitors of TGF-b: Cytotox Counterscreen; HepG2 CAGA-GFP viability, ATP luminescence, 18 h; Potency, µM (doses to about 46.1 µM), hits mostly cytotoxic; 410,000 tested, 0.76% active
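CellTiter-Glo luminescence gave cytotoxicity after 18 hours at 37 degrees C. The cells were HepG2 CAGA-GFP in 1% FBS DMEM, stimulated with 500 pg/mL TGF-beta after compound addition. %Activity was normalised to no-cell wells (complete cell-killing) and DMSO (no toxicity), and curves were fitted and classified.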
Numbers stand for hits; 0 = inactive; ? = inconclusive; - = no result given; [ ] = dose if it differs, or a comment. Unless noted, the call rests on the fitted dose curve; in most records, active means well fitted curve in the direction sought with a large enough effect; inconclusive means small, poorly fitted or top-dose-only effect, or another doubt; inactive means no such curve, though single readings can be large; an effect the other way counts as inactive or inconclusive.

SMILES	DT40 TDP1 no CPT	IL1B secr inh	TGFb inhibitor	TDP1 inh	TDP1 cell CPT	HepG2 tox
COc1ccc(OCC(=O)N2CCN(C/C=C/c3ccccc3)CC2)cc1	?	0	0	0	?	0
CCCC(CCC)C(=O)OC[N+](C)(C)CCOC(=O)C(O)(c1ccccc1)C1CCCC1 (stereo unspecified)	12µM	?	0	0	?	0
C(=NC1CCCCC1)=NC1CCCCC1	-	-	-	0	-	-
COc1ccc(CCN(C)Cc2ccncc2)cc1OC	0	0	0	0	0	0
CN1CC[C@]23c4c5ccc(O)c4O[C@H]2[C@@H](O)C=C[C@H]3[C@H]1C5	0	-	-	-	0	-
CCC(C)NC(=O)c1c(N)n(CCCOC)c2nc3ccccc3nc12 (stereo unspecified)	?	?	0	0	0	0
C=C(C)[C@]12C[C@@H](C)[C@@]34OC(Cc5ccccc5)(O[C@@H]1[C@@H]3C=C(COC(=O)Cc1cc(I)c(O)c(OC)c1)C[C@]1(O)C(=O)C(C)=C[C@@H]41)O2	-	-	-	0	-	-
N#CC(c1ccc(O)cc1)N1CCCCC1 (stereo unspecified)	0	0	0	0	0	0
C/C(=N\NC(N)=S)C12CC3CC(CC(C3)C1)C2	15µM	?	11µM	0	23µM	0
CCCCOc1ccc(C(=O)NCC(=O)N2CCN(C/C=C/c3ccccc3)CC2)cc1	16µM	0	0	-	?	0
Cc1ccccc1C(=O)Nc1ccc(C(=O)OCc2cc(=O)n3nc(C4CC4)sc3n2)cc1	?	-	0	0	21µM	0
CC(C)c1ccc(NC(=O)Cn2c(=O)oc3cc(S(=O)(=O)N4CCCC4)ccc32)cc1	?	-	0	0	9.2µM	0
CCN1CCN(c2ccc(N)cc2C)CC1	13µM	0	0	0	12µM	0
COc1cccc(-c2nc(CS(=O)CC(=O)N3CCC4(CC3)OCCO4)c(C)o2)c1 (stereo unspecified)	0	0	0	0	0	0
Cn1c(=O)oc2cc(S(=O)(=O)N3CCCC(C(=O)N4CCN(c5cccc(Cl)c5)CC4)C3)ccc21 (stereo unspecified)	8.2µM	-	?	0	9.2µM	0
Cc1nc2ccccc2c(=O)n1-c1ccccc1Cl	24µM	-	-	-	?	-
COc1cccc(CN(C)C(=O)c2cccc(S(=O)(=O)N3CCN(c4ccccc4)CC3)c2)c1	7.3µM	0	0	-	12µM	0
COc1cccc(N2CCN(C(=O)C3CCN(S(=O)(=O)c4ccc5c(c4)oc(=O)n5C)CC3)CC2)c1	18µM	0	0	0	16µM	0
COC(=O)[C@@H]1[C@@H](C(=O)OC)C2(c3ccccc3-c3ccccc32)N(c2ccc(Cl)cc2)N1C#N	2.6µM	-99	?	0	2.6µM	11µM
COC(=O)C1=C(c2ccc(F)cc2F)C[C@@H]2CC[C@H]1N2C(=O)N1CCCC1	8.2µM	0	0	0	?	0
Cc1nc2ccccc2c(=O)n1/N=C/c1cc(Br)cc(Br)c1O	?	0	?	-	0	0
Cc1ccc(NC(=O)CN2C(=O)CN=C(c3ccccc3)c3ccccc32)cc1Cl	?	-	0	0	23µM	0
Cc1ccc(-n2c(-c3cccs3)nc3ccccc3c2=O)cc1	12µM	0	0	0	9.2µM	0
OCC(CBr)(CBr)CBr	?	0	0	0	0	0
COc1ccc(Cn2c(=O)oc3ccc(C)cc32)cc1OC	18µM	0	0	0	15µM	0
SMILES	DT40 TDP1 no CPT	IL1B secr inh	TGFb inhibitor	TDP1 inh	TDP1 cell CPT	HepG2 tox
O=c1c2ccccc2nc(Cc2ccccc2)n1-c1ccccc1	15µM	0	0	-	?	0
Cc1[nH]n(-c2ccccc2)c(=O)c1C(C[N+](=O)[O-])c1ccccc1Cl (stereo unspecified)	29µM	0	0	0	21µM	0
CCOc1ccccc1N=C1SCCCN1C	0	0	0	0	0	0
CCOP(=O)(CC(C(C)=O)C(O)c1ccccc1)OCC (stereo unspecified)	0	0	0	0[21 µM]	0	0
CCS(=O)(=O)C(C)(C)S(=O)(=O)CC	0	-	-	-	0	-
Nc1cccc(NP(=O)(c2ccccc2)c2ccccc2)c1	0	0	0	0	0	0
CC(C)OP(=O)(OC(C)C)C(Nc1ccccc1)c1cccc2c1OCO2 (stereo unspecified)	?	0	?	0	?	0
O=[N+]([O-])c1ccc(-c2[se]c3ccccc3c2I)cc1	-	-	-	0	-	-
CC(Cc1ccc2c(c1)OCO2)NO (stereo unspecified)	0	-	-	-	0	-
CN1C(=O)CN=C(c2ccccc2Cl)c2cc(Br)ccc21	0	0	0	-	0	0
NCCCNCCCCNCCCNC(=O)Cc1ccc(O)cc1	-	-	-	0[21 µM]	-	-
COc1ccc2c3c1O[C@H]1[C@@H](O)C=C[C@H]4[C@@H](C2)N(C)CC[C@@]341	0	-	-	-	0	-
COc1cc(C[C@@H](C)N)c(OC)cc1C	?	-	-	-	0	-
CCN(CC)CCc1c[nH]c2ccccc12	0	-	-	-	0	-
CC(Cc1cccc(C(F)(F)F)c1)NCCCc1ccccc1 (stereo unspecified)	?	-	-	0	?	-
CC(C)C[C@H]1C(=O)N2CCC[C@@H]2[C@@]2(O)O[C@](NC(=O)[C@@H]3C=C4c5cccc6[nH]cc(c56)C[C@@H]4N(C)C3)(C(C)C)C(=O)N12	-	-	-	0[21 µM]	-	-
CN1C(=O)CN=C(c2ccc[nH]2)c2cc(Cl)ccc21 (tested in a mixture with another compound)	1.3µM	0	0	-	1.6µM	0
COC(=O)C1=C(c2ccc(F)cc2F)C[C@@H]2CC[C@H]1N2C(=O)N1CCOCC1	?	0	0	0	?	0
Cc1ccc(Cl)cc1N1CCN(C(=O)C2CCN(Cc3nc(-c4ccc(Cl)cc4)oc3C)CC2)CC1	15µM	-	?	0	?	0
COC(=O)C1=C(c2ccc(F)cc2F)C[C@@H]2CC[C@H]1N2C(=O)N1CCC(O)(c2ccc(Cl)cc2)CC1	18µM	-78	?	0	21µM	0
COc1cc2c(cc1-c1cc3cc4ccoc4cc3oc1=O)OCO2	0	-	-	0	0	-
COCCCn1c(N)c(C(=O)OC(C)COC)c2nc3ccccc3nc21 (stereo unspecified)	0	0	0	0	0	0
CCOC(=O)c1ccc(NC(c2ccc(N(C)C)cc2)P(=O)(OC(C)C)OC(C)C)cc1 (stereo unspecified)	29µM	0	0	0	?	0
